# Data reported in ChEMBL document CHEMBL3988442, “University of Dundee, Small-Polar-MMV Screening Library” (2021).
# For some assays here: Potency and affinity values are given separately.
# Legend:
# Design in all cases: scale not given: direction of the effect not stated beside the values
# [1] = target: Protein translocase subunit SecA (Escherichia coli (strain K12)) (UniProt P10408); test: Assay to Identify E. coli SecA ATPase Inhibitors; assay type: functional; details: 30 µM
# [2] = target: T1, Ubiquitin-activating enzyme e1, putative (Leishmania donovani (strain BPK282A1)) (UniProt E9BSI1); test: Leishmania donovani Ubiquitin Activating Enzyme (LdE1); assay type: functional; details: 30 µM
# T1 sequence (whole entry): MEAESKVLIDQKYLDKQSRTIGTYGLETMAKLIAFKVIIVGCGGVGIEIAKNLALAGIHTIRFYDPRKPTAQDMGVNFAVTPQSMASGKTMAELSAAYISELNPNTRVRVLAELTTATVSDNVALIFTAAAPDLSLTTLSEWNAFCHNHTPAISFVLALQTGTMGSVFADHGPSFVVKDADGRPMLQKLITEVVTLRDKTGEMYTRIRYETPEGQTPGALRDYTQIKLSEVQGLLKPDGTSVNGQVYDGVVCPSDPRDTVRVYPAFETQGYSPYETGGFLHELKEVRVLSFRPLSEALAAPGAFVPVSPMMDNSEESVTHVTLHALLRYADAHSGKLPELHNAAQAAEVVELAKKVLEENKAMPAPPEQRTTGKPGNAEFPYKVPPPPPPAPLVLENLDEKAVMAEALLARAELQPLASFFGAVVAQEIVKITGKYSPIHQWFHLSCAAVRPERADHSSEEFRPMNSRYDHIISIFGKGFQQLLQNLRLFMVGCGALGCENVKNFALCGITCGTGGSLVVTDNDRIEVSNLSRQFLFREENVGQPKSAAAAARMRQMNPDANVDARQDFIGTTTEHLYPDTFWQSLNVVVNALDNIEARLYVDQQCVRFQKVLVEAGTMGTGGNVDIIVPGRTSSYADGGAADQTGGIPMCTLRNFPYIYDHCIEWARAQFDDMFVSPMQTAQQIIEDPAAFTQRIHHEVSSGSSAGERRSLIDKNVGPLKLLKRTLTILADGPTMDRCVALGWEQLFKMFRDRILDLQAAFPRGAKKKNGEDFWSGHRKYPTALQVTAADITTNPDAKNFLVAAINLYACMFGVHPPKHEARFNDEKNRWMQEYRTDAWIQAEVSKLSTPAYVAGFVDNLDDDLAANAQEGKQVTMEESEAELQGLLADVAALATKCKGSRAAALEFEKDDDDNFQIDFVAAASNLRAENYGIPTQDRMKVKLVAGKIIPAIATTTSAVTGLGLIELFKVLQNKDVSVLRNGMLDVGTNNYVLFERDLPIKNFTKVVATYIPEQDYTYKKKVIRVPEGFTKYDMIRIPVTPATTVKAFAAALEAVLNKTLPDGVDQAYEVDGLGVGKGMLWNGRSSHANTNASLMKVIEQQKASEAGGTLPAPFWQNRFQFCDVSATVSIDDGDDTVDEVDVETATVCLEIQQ
# [3] = target: Sialic acid-binding Ig-like lectin 9 (Homo sapiens) (UniProt Q9Y336); test: Hs-Siglec9 ALPHAscreen SOP 20170721; details: 10 µM
# Trypanosoma cruzi = test: Trypanosoma cruzi phosphomannomutase and mannose-1-phosphate guanylyltransferase assay; assay type: functional; details: 10 µM
# [4] = target: T2, Arginase-2, mitochondrial (Homo sapiens) (UniProt P78540); test: in vitro enzyme assay to detect the production of urea directly proportional to the activity of Arginase II; assay type: functional; details: 33.3 µM; further: in the data most compounds retested in dose-response had high values
# T2 sequence (whole entry): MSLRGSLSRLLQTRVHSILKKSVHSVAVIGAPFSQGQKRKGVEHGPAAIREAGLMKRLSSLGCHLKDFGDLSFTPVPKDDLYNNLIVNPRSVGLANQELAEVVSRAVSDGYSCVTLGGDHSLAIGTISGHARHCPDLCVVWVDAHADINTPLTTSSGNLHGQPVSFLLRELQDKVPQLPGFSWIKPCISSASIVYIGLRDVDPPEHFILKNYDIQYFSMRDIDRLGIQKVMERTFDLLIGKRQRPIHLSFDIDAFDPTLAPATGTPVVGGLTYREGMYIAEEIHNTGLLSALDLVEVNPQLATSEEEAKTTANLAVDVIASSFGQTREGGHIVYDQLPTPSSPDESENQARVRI
# [5] = target: T3, Proteasome subunit beta (Trypanosoma cruzi) (UniProt O96673); test: Trypanosoma cruzi proteasome chymotrypsin-like activity (TcProtChymo) assay.; further: in the data most compounds retested in dose-response had high values; assay type: functional; details: 9.37 µM
# T3 sequence (whole entry): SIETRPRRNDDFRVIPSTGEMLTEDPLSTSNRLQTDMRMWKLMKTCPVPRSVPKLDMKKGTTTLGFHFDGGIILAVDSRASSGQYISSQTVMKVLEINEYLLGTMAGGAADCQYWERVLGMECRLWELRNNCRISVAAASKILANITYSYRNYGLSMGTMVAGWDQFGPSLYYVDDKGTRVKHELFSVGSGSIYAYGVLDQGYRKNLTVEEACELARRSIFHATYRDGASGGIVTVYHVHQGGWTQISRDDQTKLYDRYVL
# Homo sapiens = organism: Homo sapiens; test: To identify inhibition of the IFN signalling (Jak-Stat) pathway via expression of an eGFP reporter gene under the control of an IFN-stimulated response element (ISRE) containing MxA promoter.; assay type: functional; details: 30 µM
# [6] = target: T4, Tyrosyl-tRNA synthetase, putative (Trypanosoma cruzi (strain CL Brener)) (UniProt Q4DSP6); test: Trypanosoma cruzi tyrosyl tRNA synthetase (TcYRS) _High Tyrosine SOP; assay type: functional; details: 30 µM; further: in the data most compounds retested in dose-response had high values
# T4 sequence (whole entry): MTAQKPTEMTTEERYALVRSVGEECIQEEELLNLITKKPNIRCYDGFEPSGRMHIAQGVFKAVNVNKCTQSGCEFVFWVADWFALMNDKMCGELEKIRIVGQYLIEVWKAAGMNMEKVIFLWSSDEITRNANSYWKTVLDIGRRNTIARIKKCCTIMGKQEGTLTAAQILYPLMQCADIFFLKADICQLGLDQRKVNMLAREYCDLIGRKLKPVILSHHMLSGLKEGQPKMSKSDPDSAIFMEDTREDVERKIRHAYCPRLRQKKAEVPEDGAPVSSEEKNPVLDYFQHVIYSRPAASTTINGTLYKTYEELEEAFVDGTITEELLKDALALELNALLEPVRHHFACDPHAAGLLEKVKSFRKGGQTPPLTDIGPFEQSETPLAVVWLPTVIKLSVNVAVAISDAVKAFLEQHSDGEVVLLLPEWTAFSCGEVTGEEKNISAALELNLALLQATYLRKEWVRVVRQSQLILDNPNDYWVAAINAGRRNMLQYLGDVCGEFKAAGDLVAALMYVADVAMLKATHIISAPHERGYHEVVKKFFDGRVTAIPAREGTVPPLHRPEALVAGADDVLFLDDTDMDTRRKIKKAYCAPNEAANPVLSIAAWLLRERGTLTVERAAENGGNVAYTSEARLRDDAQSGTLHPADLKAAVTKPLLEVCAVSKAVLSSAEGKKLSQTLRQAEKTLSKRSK
# [7] = target: T4, Tyrosyl-tRNA synthetase, putative (Trypanosoma cruzi (strain CL Brener)); test: Trypanosoma cruzi tyrosyl tRNA synthetase (TcYRS) SOP; assay type: functional; details: 30 µM
# [8] = target: Chromo domain-containing protein 1 (Saccharomyces cerevisiae (strain ATCC 204508 / S288c) (Baker's yeast)) (UniProt P32657); test: ScCHD-1 Enzyme Inhibition Assay; assay type: functional; details: 30 µM; further: in the data most compounds retested in dose-response had high values
# Chromo domain-containing protein 1 (Saccharomyces cerevisiae (strain ATCC 204508 / S288c) (Baker's yeast)), sequence (P32657 whole entry, the tested form may be a part): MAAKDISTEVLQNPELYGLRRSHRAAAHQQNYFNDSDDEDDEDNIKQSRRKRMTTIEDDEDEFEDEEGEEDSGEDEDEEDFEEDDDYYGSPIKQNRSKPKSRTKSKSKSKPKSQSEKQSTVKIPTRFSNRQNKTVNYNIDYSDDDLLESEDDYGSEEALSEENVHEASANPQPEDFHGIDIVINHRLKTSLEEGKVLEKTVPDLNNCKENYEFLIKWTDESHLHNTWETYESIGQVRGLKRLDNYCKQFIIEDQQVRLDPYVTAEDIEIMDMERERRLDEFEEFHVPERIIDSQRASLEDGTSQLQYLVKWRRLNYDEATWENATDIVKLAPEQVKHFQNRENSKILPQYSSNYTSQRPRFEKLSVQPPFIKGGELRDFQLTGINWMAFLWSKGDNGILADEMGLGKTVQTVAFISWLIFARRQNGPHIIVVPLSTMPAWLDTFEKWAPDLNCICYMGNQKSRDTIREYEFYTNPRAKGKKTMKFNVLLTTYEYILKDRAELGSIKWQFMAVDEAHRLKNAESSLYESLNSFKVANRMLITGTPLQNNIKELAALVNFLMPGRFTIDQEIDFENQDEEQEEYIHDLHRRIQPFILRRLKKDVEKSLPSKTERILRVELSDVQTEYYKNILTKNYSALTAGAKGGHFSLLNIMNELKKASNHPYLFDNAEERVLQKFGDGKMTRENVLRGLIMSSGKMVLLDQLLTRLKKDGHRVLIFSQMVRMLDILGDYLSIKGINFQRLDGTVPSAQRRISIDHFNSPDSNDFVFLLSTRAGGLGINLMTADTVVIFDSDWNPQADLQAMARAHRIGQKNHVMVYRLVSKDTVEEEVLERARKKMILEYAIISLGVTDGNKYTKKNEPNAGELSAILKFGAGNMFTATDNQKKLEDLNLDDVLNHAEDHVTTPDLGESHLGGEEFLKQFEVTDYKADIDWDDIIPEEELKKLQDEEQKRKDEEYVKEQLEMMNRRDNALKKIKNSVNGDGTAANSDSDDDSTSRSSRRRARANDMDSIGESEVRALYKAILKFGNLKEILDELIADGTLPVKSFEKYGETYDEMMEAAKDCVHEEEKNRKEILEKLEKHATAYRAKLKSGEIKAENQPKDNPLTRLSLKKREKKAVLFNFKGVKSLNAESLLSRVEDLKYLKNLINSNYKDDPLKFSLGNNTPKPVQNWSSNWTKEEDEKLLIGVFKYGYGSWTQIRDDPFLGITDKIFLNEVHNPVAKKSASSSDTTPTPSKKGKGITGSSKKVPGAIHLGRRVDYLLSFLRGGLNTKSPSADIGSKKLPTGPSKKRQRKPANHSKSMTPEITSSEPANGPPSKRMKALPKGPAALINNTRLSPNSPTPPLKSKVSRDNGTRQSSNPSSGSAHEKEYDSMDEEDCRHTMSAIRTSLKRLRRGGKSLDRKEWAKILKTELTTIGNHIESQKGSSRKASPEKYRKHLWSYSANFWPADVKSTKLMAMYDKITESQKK
# Sialic acid-binding Ig-like lectin 9 (Homo sapiens), sequence (Q9Y336 whole entry): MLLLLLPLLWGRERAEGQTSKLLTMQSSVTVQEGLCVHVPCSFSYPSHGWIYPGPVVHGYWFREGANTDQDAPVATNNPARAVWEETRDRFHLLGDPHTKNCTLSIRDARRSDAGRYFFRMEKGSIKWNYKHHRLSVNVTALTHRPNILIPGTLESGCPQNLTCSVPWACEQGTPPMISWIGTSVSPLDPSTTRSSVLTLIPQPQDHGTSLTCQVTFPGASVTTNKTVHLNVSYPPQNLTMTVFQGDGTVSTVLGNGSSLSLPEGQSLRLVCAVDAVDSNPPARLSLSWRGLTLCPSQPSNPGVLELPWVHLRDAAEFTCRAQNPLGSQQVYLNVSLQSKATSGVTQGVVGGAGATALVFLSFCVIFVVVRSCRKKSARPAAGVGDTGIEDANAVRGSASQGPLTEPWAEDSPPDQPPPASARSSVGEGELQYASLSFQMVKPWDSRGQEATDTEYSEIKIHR
# Protein translocase subunit SecA (Escherichia coli (strain K12)), sequence (P10408 whole entry): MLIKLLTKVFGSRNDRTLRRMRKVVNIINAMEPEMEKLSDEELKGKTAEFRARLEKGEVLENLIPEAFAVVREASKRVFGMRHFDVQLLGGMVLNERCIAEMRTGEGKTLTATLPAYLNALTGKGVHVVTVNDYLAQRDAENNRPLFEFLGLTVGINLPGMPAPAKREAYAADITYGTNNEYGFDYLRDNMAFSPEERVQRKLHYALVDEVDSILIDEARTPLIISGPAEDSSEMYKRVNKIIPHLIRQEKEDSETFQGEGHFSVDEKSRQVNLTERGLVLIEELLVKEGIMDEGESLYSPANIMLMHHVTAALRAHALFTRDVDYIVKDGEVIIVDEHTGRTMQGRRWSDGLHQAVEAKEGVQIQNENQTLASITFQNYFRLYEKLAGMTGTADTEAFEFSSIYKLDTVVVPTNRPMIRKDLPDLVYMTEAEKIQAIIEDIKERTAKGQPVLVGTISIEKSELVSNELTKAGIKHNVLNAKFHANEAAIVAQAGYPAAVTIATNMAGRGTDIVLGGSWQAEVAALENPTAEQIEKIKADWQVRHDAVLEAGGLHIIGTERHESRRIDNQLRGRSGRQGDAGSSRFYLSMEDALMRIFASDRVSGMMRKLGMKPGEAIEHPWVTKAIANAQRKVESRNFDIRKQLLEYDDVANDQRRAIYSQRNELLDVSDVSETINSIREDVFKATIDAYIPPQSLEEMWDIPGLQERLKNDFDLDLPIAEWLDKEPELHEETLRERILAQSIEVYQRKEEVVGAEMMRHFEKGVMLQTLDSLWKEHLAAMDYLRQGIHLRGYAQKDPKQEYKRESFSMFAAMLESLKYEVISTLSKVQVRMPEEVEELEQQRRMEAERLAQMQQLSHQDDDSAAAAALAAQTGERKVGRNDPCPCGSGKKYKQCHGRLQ
SMILES,Percent Effect [1] [%],Percent Effect [2] [%],Percent Effect [3] [%],Percent Effect (Trypanosoma cruzi) [%],Percent Effect [4] [%],Percent Effect [5] [%],Percent Effect (Homo sapiens) [%],Percent Effect [6] [%],Percent Effect [7] [%],Percent Effect [8] [%]
CCS(=O)(=O)CCN1CCC(N(C)Cc2noc(C(C)C)n2)C1 (stereo not given),-8.69,13,9.47,-1.87,-0.205,10.3,10.2,4.9,11.8,-6.07
CC(C)CN1CCC2(CCN(Cc3ccsc3)CC2)C1=O,-2.7,11.7,1.92,0.938,0.913,6.78,-29.8,8.7,12.5,1.04
CN(C)CC(=O)N1CCC2(CC1)COC(COc1ccccn1)C2 (stereo not given),-4.97,6.49,-5.49,2.82,-4.86,12.3,-11.4,5.79,12.8,-0.892
Cn1cnc2c1CCN(Cc1cccc(C(N)=O)c1)C2,-3.09,7.69,3.32,0.657,2.87,-3.67,7.29,-0.478,13.2,4.07
OC(CN1CCOCC1)CN1CCc2c(ncn2C2CC2)C1 (stereo not given),-2.85,26.7,-6.52,-1.21,-4.88,14.3,17.9,1.58,7.69,-10.6
Cc1ccc(NC(=O)C(C)N2CCCN(c3nccs3)CC2)c(C)c1 (stereo not given),-1.1,15.4,-3.51,-1.41,4.51,14.1,8.08,2.39,6.02,-0.819
CCn1nc2c(cc1=O)CN(Cc1nc(-c3ccccn3)no1)CC2,-4.5,12.8,-6.79,-0.469,-2.87,14.1,28.1,0.478,6.02,0.402
O=C(NCC1CCOC1)Nc1ccc(OCC(F)(F)F)nc1 (stereo not given),0.633,7.69,2.59,-1.97,8.2,7.76,17.4,2.39,8.43,-2.87
Cc1ccc(CN2CCCn3c(nc(CN4CCCC4)cc3=O)C2)s1,-4.72,3.9,-1.12,-2.82,-2.02,2.38,-18.4,0.526,7.69,3.51
Cc1cnn(CC2CCCN2C(=O)c2cc(Cl)ccc2F)c1 (stereo not given),-1.32,2.6,-6.93,-0.933,5.12,4.91,10.8,-1.96,-2.35,2.99
COc1cccc(OC)c1C(=O)N1CCN(c2ccccc2F)CC1,0.59,12,0.141,-4.34,-6.2,12.2,46.4,0,-5,-24.9
